# Reference: PubChem BioAssay AID2685 (National Center for Advancing Translational Sciences (NCATS), 2010)
# The whole screen tested about 320,000 compounds, of which about 2,100 (0.66%) were called active. Another 53% or so got no clear call; they are omitted. Calls follow the shape of the dose curve; as a rule, active = well fitted inhibition curve with a large enough effect in the signal ratio, with a control signal flat (not every such curve was filed as active); inconclusive = small, poorly fitted or top-dose-only effect, or effect the other way, or a change in a side signal; inactive = flat fitted curve, though single readings scatter; the % refers to the signal ratio. The entries come from a sample that favours actives as a whole.
# Assay: qHTS Assay for Lipid Storage Modulators in Drosophila S3 Cells;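 as to cell number change: cells counted by Cell Tracker Red CMTPX staining in the red channel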; as to lipid storage change, negative = inhibition: % is scaled to controls: 0 for no effect and ±100 for the full control effect
# Details: BODIPY lipid droplet fluorescence, 18-24 h, cells fed with added oleic acid; cell number change: measured here: cell count max response; series mostly up to 46.1 µM; lipid storage change, negative = inhibition: at the top concentration
# Procedure, shortened: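 Drosophila S3 cells loaded with oleic acid (400 uM, as added) and compounds at several concentrations; lipid droplets imaged by 488-nm laser-scanning cytometry, 500–530 nm intensity and object ratio to cell channel. Percent activity normalized to 20 uM Triacsin C.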
# Potency is read from the fitted curve at half-maximal effect.
SMILES,"lipid storage change, negative = inhibition",cell number change,outcome,Potency
COc1cc(CO)cc(Br)c1OCc1cccnc1,17.8% (inactive),-5.87%,–,–
COc1ccc2c(c1)C1=NN(/C(C)=C\C(C)=O)C(c3ccccc3)C1CC2 (stereo not given),-2.18% (inactive),-20.1%,–,–
O=C(O)c1cnn(-c2ccccc2)c1-c1ccncc1,–,–,inactive,–
CCOc1ccc(NC(=O)c2ccco2)cc1S(=O)(=O)N1CCCC1,19.1% (inactive),3.85%,–,–
CCOC(=O)C1CCN(C(=O)CCNC(=O)Cn2ccc3ccccc3c2=O)CC1,5.32% (inactive),0.532%,–,–
COc1ccc(N2CCn3c2nc2c3c(=O)n(CCN3CCOCC3)c(=O)n2C)cc1,22.2% (inactive),-1.98%,–,–
CCN=C1S/C(=C/c2ccc(-c3ccc(Cl)cc3C(=O)O)o2)C(=O)N1CC,-0.481% (inactive),–,–,–
C=CCn1c(CCNC(=O)c2ccc(Cl)c(Cl)c2)nnc1SCCOc1ccc(OC)cc1,2.78% (inactive),-3.68%,–,–
Cc1ccccc1NC(=O)c1ccc2ccccc2c1,5.74% (inactive),14.2%,–,–
COc1ccccc1CNS(=O)(=O)c1c(C)[nH]c(C)c1C(=O)N1CCCCC1,–,-19.3%,–,18.4 µM (active)
CCCn1c(=O)[nH]c(=O)c2c1nc(-c1ccccc1OC(F)F)n2CCOC,14.4% (inactive),1.56%,–,–
CCN(Cc1ccccc1)C(=O)COC(=O)c1cnc(C)cn1,-29.5% (inactive),–,–,–
CCC(O)C1CCN(C(=O)c2cc(COc3ccc4ncccc4c3)on2)CC1 (stereo not given),–,–,inactive,–
O=C(CN1CCN(c2ccccc2F)CC1)Nc1ccc2c(c1)CCC2,–,-8.56%,inactive,–
COC(=O)CNC(=O)C(NC(=O)c1ccc(Cl)cc1)C(C)C (stereo not given),–,12.5%,–,25.9 µM (active)
CC(C)(C)c1cc(C(=O)CCN2CCOCC2)cc(C(C)(C)C)c1O,–,-17.7%,–,29.1 µM (active)
COc1ccc(N2CCCn3c2nc2c3c(=O)n(CCN3CCOCC3)c(=O)n2C)cc1,-1% (inactive),-8.81%,–,–
CC(C)(C)c1ccc(/C=C(\C#N)C(=O)Nc2ccccn2)cc1,20.5% (inactive),9.55%,–,–
COc1ccc([N+](=O)[O-])cc1NC(=O)CSc1nc(C)c(C)c(C)n1,7.69% (inactive),1.59%,–,–
Cc1ccc(C)c(S(=O)(=O)N2CCN(C(=O)c3ccc(C)s3)CC2)c1,-9.47% (inactive),6.27%,–,–
CCn1c(SC)nnc1-c1sc2cc(Cl)ccc2c1Cl,22.8% (inactive),-4.88%,–,–
COc1cc(C2/C(=C(\O)c3ccc4c(c3)CC(C)O4)C(=O)C(=O)N2CC2CCCO2)cc(OC)c1OC (stereo not given),–,-16%,–,1.3 µM (active)
Cc1cc(C)n(C(=O)CCCC(=O)n2nc(C)cc2C)n1,9.69% (inactive),-1.02%,–,–
Cc1ccc2c(c1)C1CN(C)CCC1N2S(=O)(=O)c1cccc(F)c1 (stereo not given),–,-8.15%,–,14.6 µM (active)

SMILES,"lipid storage change, negative = inhibition",cell number change,outcome,Potency
Cc1ccc(Nc2nc(N)nc(CN3CCN(C)CC3)n2)cc1C,2.99% (inactive),7.98%,–,–
O=C(Nc1ccc(Cl)cc1)NN1CC(=O)N(c2cccc(C(F)(F)F)c2)CC1=O,-5.06% (inactive),-8.1%,–,–
COc1nc(C#N)nc(N(C)C)n1,-8.69% (inactive),-4.25%,–,–
COc1ccccc1N(CC(=O)NCCc1ccccc1)C(=O)CCC(=O)Nc1nccs1,–,-5.22%,–,2.06 µM (active)
Cc1cccc(N2CCN(C(=O)c3ccc(CNc4c(N5CCC(C)CC5)c(=O)c4=O)cc3)CC2)c1C,-0.571% (inactive),1.91%,–,–
Cc1cc(NC(=O)c2ccc(S(=O)(=O)N(C)CC3CCCO3)cc2)no1 (stereo not given),0.714% (inactive),–,–,–
COc1ccc(Br)cc1CN(C)C(=O)c1ccc2c(c1)NC(=O)C(C)S2 (stereo not given),4.83% (inactive),–,–,–
O=C(Cn1cncn1)NCc1cccc2ccccc12,5.26% (inactive),-12.1%,–,–
CCC(C)C(=O)Nc1ccc(OC)cc1OC (stereo not given),–,17.4%,–,23.1 µM (active)
CCN(CC)N=Nc1ccc(S(N)(=O)=O)cc1,14.8% (inactive),-10.8%,–,–
O=C(c1ccc(Cl)c(F)c1F)N1CCCC1,–,–,inactive,–
Cc1cccc(C)c1NC(=O)CN(C)C(=O)c1cccc(S(=O)(=O)N2CCN(C)CC2)c1,-25% [at 0.0737 µM] (inactive),10.4%,–,–
CC(C)CC(=O)N1CCN(Cc2ccc(Cl)cc2)CC1,10.9% (inactive),1.4%,–,–
CC1CCN(C(=O)c2cc(Cl)nc3ccccc23)CC1,13.5% (inactive),-4.42%,–,–
COc1cc2c(cc1OC)C(c1cccc(Cl)c1Cl)CC(=O)N2 (stereo not given),-8.05% (inactive),-12.7%,–,–
Cc1ccc(CNC(=O)C(NS(=O)(=O)c2cccs2)C(C)C)cc1 (stereo not given),20.5% (inactive),20.4%,–,–
CCOC(=O)c1csc(NC(=O)C(C)(C)C)n1,-3.09% (inactive),-3.51%,–,–
O=[N+]([O-])c1cccc(OCCN2CCC(Cc3ccccc3)CC2)c1,–,10.2%,inactive,–
O=C1CCCN1CCNC(=S)Nc1ccccc1,0.534% (inactive),-13%,–,–
CN(CCCN1CCOCC1)C(=O)c1cc(COc2c(F)cccc2F)on1,–,–,inactive,–
COc1ccc(CN(CC2CCC(C(=O)O)CC2)C(=S)Nc2cc(C)cc(C)c2)cc1 (stereo not given),6.11% (inactive),-1.54%,–,–
Cc1nc2cc(NC(=O)C3COc4ccccc4O3)ccc2s1 (stereo not given),0.94% (inactive),3.18%,–,–
COc1ccc(NC(=S)NNC(=O)CNc2ccc(Cl)cc2)cc1,–,–,inactive,–
